Laboratory results published in PubChem BioAssay AID1159580 (chemical genetic matrix, 2015).
The whole screen tested about 5,500 compounds, of which about 2,000 (36%) were called active. Not shown: some 18% with an inconclusive outcome. No stated cut-off is given here; in the data, active means normalized growth mostly below about 0.91 (no sharp cut-off); inconclusive means no clear call, values can overlap the other calls; inactive means mostly above about 0.92. The list shows a part of the results.

Assay: chemical genetic growth profiling, strain panel (AID 1159580);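 further: tested at 20 µM; growth read once vehicle control cultures reached saturation at 30 °C; 1 = growth at the plate median or of vehicle wells; lower values mean less growth of the strain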
Conditions: growth OD
[1] = S. cerevisiae deletion strains, locus YAL013W, strain DEP1, hits give low values
[2] = S. cerevisiae deletion strains, locus YBR229C, strain ROT2, hits give low values
[3] = S. cerevisiae deletion strains, locus YCL061C, strain MRC1, hits give low values
[4] = S. cerevisiae deletion strains, locus YDL101C, strain DUN1, hits give low values
[5] = S. cerevisiae deletion strains, locus YDR150W, strain NUM1, hits give low values
[6] = S. cerevisiae deletion strains, locus YEL061C, strain CIN8, hits give low values
[7] = S. cerevisiae deletion strains, locus YGR078C, strain PAC10, hits give low values
[8] = S. cerevisiae deletion strains, locus YGR229C, strain SMI1, hits give low values
[9] = S. cerevisiae deletion strains, locus YHR030C, strain SLT2, hits give low values
[10] = S. cerevisiae deletion strains, locus YHR087W, strain rtc3, hits give low values
[11] = S. cerevisiae deletion strains, locus YJR043C, strain POL32, hits give low values
[12] = S. cerevisiae deletion strains, locus YJR075W, strain HOC1, hits give low values
[13] = S. cerevisiae deletion strains, locus YLR039C, strain RIC1, hits give low values
[14] = S. cerevisiae deletion strains, locus YLR058C, strain SHM2 (second series), hits give low values
[15] = S. cerevisiae deletion strains, locus YLR085C, strain ARP6, hits give low values
[16] = S. cerevisiae deletion strains, locus YLR262C, strain YPT6, hits give low values
[17] = S. cerevisiae deletion strains, locus YML094W, strain GIM5, hits give low values
[18] = S. cerevisiae deletion strains, locus YMR219W, strain ESC1, hits give low values
[19] = S. cerevisiae deletion strains, locus YMR263W, strain SAP30, hits give low values
[20] = S. cerevisiae deletion strains, locus YMR307W, strain GAS1, hits give low values
[21] = S. cerevisiae deletion strains, locus YNL153C, strain GIM3, hits give low values
[22] = S. cerevisiae deletion strains, locus YNL298W, strain CLA4 (second series), hits give low values
[23] = S. cerevisiae deletion strains, locus YNL322C, strain KRE1, hits give low values
[24] = S. cerevisiae deletion strains, locus YNR030W, strain Alg12, hits give low values
[25] = S. cerevisiae deletion strains, locus YPL055C, strain LGE1, hits give low values
[26] = S. cerevisiae deletion strains, locus YPL241C, strain CIN2, hits give low values
[27] = S. cerevisiae deletion strains, locus YPR135W, strain CTF4, hits give low values

Measured: normalized growth

COC(=O)c1ccc(S(=O)(=O)N2CCC(C(N)=O)CC2)n1C
inactive: [1] 0.97 | [2] 1 | [3] 0.99 | [4] 0.97 | S. cerevisiae deletion strains, locus YDL134C, strain PPH21, hits give low values 1.03 | [5] 0.881 | [6] 1.02 | [7] 0.989 | [8] 1 | [9] 1.05 | [10] 0.993 | [11] 0.983 | [12] 0.988 | S. cerevisiae deletion strains, locus YKL190W, strain CNB1, hits give low values 1.02 | [13] 1.01 | [14] 0.991 | [15] 1.06 | [16] 1.03 | [17] 0.999 | [18] 0.99 | [19] 0.981 | [20] 1.05 | [21] 1.01 | [22] 1.06 | [23] 1 | [24] 1.04 | [25] 0.852 | [26] 1.02 | [27] 1

CCOC(=O)/C(C#N)=C(\Nc1ccc(C(=O)OCC)cc1)SC
inactive: S. cerevisiae deletion strains, locus YAR019C, strain CDC15, hits give low values 0.982 | S. cerevisiae deletion strains, locus YBL105C, strain PKC1, hits give low values 0.977 | S. cerevisiae deletion strains, locus YBR135W, strain CKS1, hits give low values 0.98 | S. cerevisiae deletion strains, locus YBR136W, strain MEC1, hits give low values 0.974 | S. cerevisiae deletion strains, locus YBR160W, strain CDC28, hits give low values 0.98 | S. cerevisiae deletion strains, locus YDL017W, strain CDC7, hits give low values 0.978 | S. cerevisiae deletion strains, locus YDL028C, strain MPS1, hits give low values 0.984 | [4] 0.977 | S. cerevisiae deletion strains, locus YDL108W, strain KIN28, hits give low values 0.972 | S. cerevisiae deletion strains, locus YDL132W, strain cdc53, hits give low values 0.981 | S. cerevisiae deletion strains, locus YDL214C, strain PRR2, hits give low values 0.929 | S. cerevisiae deletion strains, locus YDR052C, strain DBF4, hits give low values 0.983 | S. cerevisiae deletion strains, locus YDR054C, strain cdc34, hits give low values 0.984 | S. cerevisiae deletion strains, locus YDR226W, strain ADK1, hits give low values 0.979 | S. cerevisiae deletion strains, locus YDR477W, strain SNF1, hits give low values 0.954 | S. cerevisiae deletion strains, locus YER123W, strain YCK3, hits give low values 0.91 | S. cerevisiae deletion strains, locus YER133W, strain GLC7, hits give low values 0.945 | S. cerevisiae deletion strains, locus YFL009W, strain cdc4, hits give low values 0.978 | S. cerevisiae deletion strains, locus YFL029C, strain CAK1, hits give low values 0.982 | S. cerevisiae deletion strains, locus YFR003C, strain YPI1, hits give low values 0.977 | S. cerevisiae deletion strains, locus YFR019W, strain FAB1, hits give low values 0.968 | S. cerevisiae deletion strains, locus YFR028C, strain CDC14, hits give low values 0.979 | S. cerevisiae deletion strains, locus YGR040W, strain KSS1, hits give low values 0.946 | S. cerevisiae deletion strains, locus YGR052W, strain FMP48, hits give low values 0.959 | S. cerevisiae deletion strains, locus YGR092W, strain DBF2, hits give low values 0.947 | S. cerevisiae deletion strains, locus YHR079C, strain IRE1, hits give low values 0.841 | S. cerevisiae deletion strains, locus YHR082C, strain KSP1, hits give low values 0.998 | S. cerevisiae deletion strains, locus YHR205W, strain SCH9, hits give low values 0.872 | S. cerevisiae deletion strains, locus YIL147C, strain SLN1, hits give low values 0.98 | S. cerevisiae deletion strains, locus YJL095W, strain BCK1, hits give low values 0.934 | S. cerevisiae deletion strains, locus YJL128C, strain PBS2, hits give low values 0.913 | S. cerevisiae deletion strains, locus YJL157C, strain FAR1, hits give low values 0.945 | S. cerevisiae deletion strains, locus YJR016C, strain ILV3, hits give low values 0.99 | S. cerevisiae deletion strains, locus YJR066W, strain TOR1 (second series), hits give low values 0.941 | S. cerevisiae deletion strains, locus YJR066W, strain TOR1, hits give low values 0.985 | S. cerevisiae deletion strains, locus YKL048C, strain ELM1, hits give low values 0.921 | S. cerevisiae deletion strains, locus YKL067W, strain YNK1, hits give low values 0.928 | S. cerevisiae deletion strains, locus YKL101W, strain HSL1, hits give low values 0.908 | S. cerevisiae deletion strains, locus YKL193C, strain SDS22, hits give low values 0.984 | S. cerevisiae deletion strains, locus YKL203C, strain TOR2, hits give low values 0.977 | S. cerevisiae deletion strains, locus YLR133W, strain CKI1, hits give low values 0.953 | S. cerevisiae deletion strains, locus YLR403W, strain SFP1, hits give low values 0.954 | S. cerevisiae deletion strains, locus YML070W, strain DAK1, hits give low values 0.909 | S. cerevisiae deletion strains, locus YMR001C, strain CDC5, hits give low values 0.981 | S. cerevisiae deletion strains, locus YMR205C, strain PFK2 (second series), hits give low values 0.949 | S. cerevisiae deletion strains, locus YMR277W, strain FCP1, hits give low values 0.983 | S. cerevisiae deletion strains, locus YNL006W, strain LST8, hits give low values 0.98 | S. cerevisiae deletion strains, locus YNL020C, strain ARK1, hits give low values 0.944 | S. cerevisiae deletion strains, locus YNL161W, strain CBK1, hits give low values 0.978 | S. cerevisiae deletion strains, locus YNL183C, strain NPR1, hits give low values 0.948 | S. cerevisiae deletion strains, locus YNL207W, strain RIO2, hits give low values 0.975 | S. cerevisiae deletion strains, locus YNL222W, strain SSU72, hits give low values 0.982 | S. cerevisiae deletion strains, locus YNL307C, strain MCK1 (second series), hits give low values 0.931 | S. cerevisiae deletion strains, locus YOL078W, strain AVO1, hits give low values 0.994 | S. cerevisiae deletion strains, locus YOL136C, strain PFK27, hits give low values 0.912 | S. cerevisiae deletion strains, locus YOR061W, strain CKA2, hits give low values 0.949 | S. cerevisiae deletion strains, locus YOR119C, strain RIO1, hits give low values 1.02 | S. cerevisiae deletion strains, locus YOR231W, strain MKK1, hits give low values 0.864 | S. cerevisiae deletion strains, locus YOR329C, strain SCD5, hits give low values 0.98 | S. cerevisiae deletion strains, locus YPL031C, strain PHO85, hits give low values 0.957 | S. cerevisiae deletion strains, locus YPL153C, strain RAD53, hits give low values 0.954 | S. cerevisiae deletion strains, locus YPL204W, strain HRR25, hits give low values 0.948 | S. cerevisiae deletion strains, locus YPL209C, strain IPL1, hits give low values 0.982 | S. cerevisiae deletion strains, locus YPR025C, strain CCL1, hits give low values 0.979 | S. cerevisiae deletion strains, locus YPR106W, strain ISR1, hits give low values 0.978 | S. cerevisiae deletion strains, locus YPR111W, strain DBF20, hits give low values 0.947 | S. cerevisiae deletion strains, strain NNK1, hits give low values 0.959 | S. cerevisiae deletion strains, strain TSCII, hits give low values 0.984
active: [9] 0.815 | S. cerevisiae deletion strains, locus YLR113W, strain HOG1, hits give low values 0.706 | S. cerevisiae deletion strains, locus YPL256C, strain CLN2, hits give low values 0.751

CCOC(=O)c1ccc(NC(=O)CCC(=O)O)cc1
inactive: [1] 0.994 | [2] 0.983 | [4] 0.978 | [5] 0.99 | [6] 0.99 | [7] 0.99 | [9] 1.07 | [10] 0.982 | [11] 1.01 | [12] 1 | [13] 1.06 | [14] 0.987 | [15] 1.02 | [16] 1.05 | [17] 1 | [18] 0.991 | [19] 0.981 | [20] 1.01 | [21] 1.01 | [22] 1.01 | [23] 0.989 | [24] 1.02 | S. cerevisiae deletion strains, locus YOL006C, strain TOP1, hits give low values 1.04 | [25] 1 | [26] 1.01 | [27] 1.13

CCOC(=O)c1ccc(NC(N)=S)cc1
inactive: [1] 1.01 | [2] 1.01 | [3] 0.994 | [4] 0.994 | [5] 0.941 | [6] 0.998 | [7] 0.993 | [8] 1 | [9] 1.03 | [10] 0.992 | [11] 0.997 | [12] 0.956 | [13] 1.01 | [14] 0.998 | [15] 0.974 | [16] 1.05 | [17] 0.966 | [18] 0.998 | [19] 0.935 | [20] 0.935 | [21] 0.979 | [22] 1 | [23] 1.01 | [24] 1 | [25] 0.949 | [26] 0.986 | [27] 0.968 | S. cerevisiae strains, strain wild type, hits give low values 1.01
